{"source": "the supplement of paper PMC6805474"}
{"system": "Schistosoma mansoni schistosomula (LE)", "experiment": "XTT viability relative to DMSO control; higher = more viable (less active)", "conditions": "72 h; 10 µM", "description": "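XTT/PMS was then added for a further 24 h (72 h total) and A450 was read. % viability = (sample - heat-killed control)/(DMSO control - heat-killed control) x 100, from duplicate wells in two independent experiments.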", "units": {"XTT viability": "%"}}
{"compound": "COc1cc(CN2CCC3(C=Cc4ccccc43)CC2)cc2c1OCO2", "XTT viability": 73.9}
{"compound": "CCCCCCCCCCCCCCCCOP(=O)([O-])OCC[N+](C)(C)C", "XTT viability": 127}
{"compound": "CC(=O)N(CCN(C(=O)c1ccc(F)cc1)c1ccccc1)c1ccccc1", "XTT viability": 117}
{"compound": "COC(=O)Nc1nc2cc(C(=O)c3ccccc3)ccc2[nH]1", "XTT viability": 71.1}
{"compound": "OC[C@H]1O[C@@H](n2c3ccc(Cl)cc3c3c(-c4cc5ccccc5o4)ncnc32)C(O)[C@H]1O", "note": "(stereo not given in full)", "XTT viability": 93.9}
{"compound": "N#Cc1ccc(-c2ccc(OCC(N)=O)cc2)cc1", "XTT viability": 73.9}
{"compound": "Nc1ncnc2c1ncn2C[C@@H](O)[C@@H](O)C(=O)O", "XTT viability": 63.7}
{"compound": "COC(=O)C1=C(C)NC(C)=C(C(=O)OC(C)C)C1c1cccc2nonc12", "note": "(stereo not given)", "XTT viability": 63.2}
{"compound": "COc1ccc2nccc(NC(=O)C3CCN(CCc4ccc(Cl)cc4)CC3)c2n1", "XTT viability": 77.2}
{"compound": "Cc1cc(Nc2ccc(C(F)(F)F)cc2)n2ccnc2n1", "XTT viability": 71.7}
{"compound": "O=C1Nc2ccc(Br)cc2C12NCCc1c2[nH]c2ccccc12", "note": "(stereo not given)", "XTT viability": 109}
{"compound": "COc1cc(-c2cc(-c3ccc(S(C)(=O)=O)cc3)cnc2N)ccc1O", "XTT viability": 139}
{"compound": "COc1ccc(OC(C)C(=O)Nc2ccc(Cl)cc2C)cc1", "note": "(stereo not given)", "XTT viability": 97.2}
{"compound": "O=C(Nc1ccc(N2CCNCC2)nc1)c1oc(-c2ccccc2)nc1C(F)(F)F", "XTT viability": 69.7}
{"compound": "COc1ccc(-c2cc(NC(=O)c3ccc(F)cc3Cl)ccc2OC)cc1", "XTT viability": 89.7}
{"compound": "CC(C)(C)C1CCC(CC2=C(O)C(=O)c3ccccc3C2=O)CC1", "note": "(stereo not given)", "XTT viability": 71.7}
{"compound": "Nc1ncc(Br)cc1-c1nc2cc(Cl)cnc2[nH]1", "XTT viability": 131}
{"compound": "CNC(=O)CNc1nc(-c2ccccn2)nc2scc(-c3ccccc3)c12", "XTT viability": 90}
{"compound": "CN(C)CCNC(=O)N1CCCN(c2ncnc3cc(-c4ccccc4)sc23)CC1", "XTT viability": 106}
{"compound": "CCCn1c(CNc2ccccc2O)nc2ccccc21", "XTT viability": 337}
{"compound": "Nc1nccc2ccc(-c3ccc4nccn4c3)cc12", "XTT viability": 41.1}
{"compound": "O=S(=O)(c1ccc(Cl)cc1)N1CCN(C(=S)NCc2ccco2)CC1", "XTT viability": 75.2}
{"compound": "CCc1nc2ccc(C(=O)NCc3ccc4c(c3)OCO4)cn2c1N(C)Cc1cccs1", "XTT viability": 140}
{"compound": "COc1ccc(-c2onc(C(F)(F)F)c2-c2ccc(Cl)cc2)c(O)c1", "XTT viability": 0.0885}
{"compound": "OCc1ccc(-c2cncc(Nc3cccc(Cl)c3)c2)cc1", "XTT viability": 99.5}
{"compound": "CCC(Sc1nc2ccccc2o1)C(=O)Nc1nnc(C)s1", "note": "(stereo not given)", "XTT viability": 82.8}
{"compound": "O=C(Nc1ccc(C(F)(F)F)c(C(F)(F)F)c1)c1cc(Cl)ccc1O", "XTT viability": 35.4}
{"compound": "O=C(Nc1ccc(N2CCNCC2)cc1)c1ccn2ncc(-c3cccc(Cl)c3)c2n1", "XTT viability": 7.7}
{"compound": "CCc1nc2ccccc2n1CC(O)COc1cc(C)ccc1Cl", "note": "(stereo not given)", "XTT viability": 106}
{"compound": "c1ccc(Oc2ccc(-c3cc(N4CCOCC4)[nH]n3)cc2)cc1", "XTT viability": 112}
{"compound": "O=C(NCCN1CCCC1)c1cc(NCCN2CCOCC2)nc2ccc(Cl)cc12", "XTT viability": 146}
{"compound": "Cc1cc(OCC(=O)Nc2ccc(C(C)C)cc2)n(C)c(=O)c1C#N", "XTT viability": 82.3}
{"compound": "O=C(Nc1nnc(S)s1)c1cc(Br)ccc1Cl", "XTT viability": 91.7}
{"compound": "NCCCC(N)(C(=O)O)C(F)F", "note": "(stereo not given)", "XTT viability": 87.1}
{"compound": "OCCc1ccc(Nc2nccc(-c3nnc4ccccn34)n2)cc1", "XTT viability": 109}
{"compound": "COc1cncc(-c2cncc(N3CCN(c4ccncc4)CC3)n2)c1", "XTT viability": 103}
{"compound": "c1csc(-c2cnc3sc(NCC4CCOCC4)nn23)c1", "XTT viability": 95.7}
{"compound": "Cc1cc(NCC(C)C)c2n[nH]c(-c3ccccc3)c2n1", "XTT viability": 92.7}
{"compound": "O=C(NCCc1ccccc1)c1cc(-c2cccnc2)cnc1NCC1CC1", "XTT viability": 85.9}
{"compound": "O=C(c1ccco1)N(CCCn1ccnc1)c1nc2c(Cl)cccc2s1", "XTT viability": 46.4}
